PubChem BioAssay (Tox21)
Results filed as inconclusive are left out. Activity calls are given as the source filed them. Unless noted, calls follow the shape of the dose curve; as a rule, active = well fitted curve in the direction sought with a large enough effect in the repeat runs; inconclusive = weak or mixed curves; inactive = no such curve, though single readings can be large; an effect the other way counts as inactive or inconclusive.

Tests used:
[1] = qHTS assay to identify small molecule antagonists of the estrogen receptor alpha (ER-alpha) signaling pathway using the BG1 cell line in the presence of 0.1 nM 17-beta-estradiol - cell viability counter screen (AID 1259241); also: nearly all actives have a fitted effect of over 40% in size
Method in brief: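 The cell line endogenously expresses full-length ER-alpha and carries four EREs driving luciferase. Cells are cultured 5 days hormone-free, treated 22 hr with compounds and 0.1 nM estradiol, then viability is read by fluorescence.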

[2] = qHTS assay to identify small molecule antagonists of the androgen receptor (AR) signaling pathway using the MDA cell line in the presence of 0.5 nM R1881 - cell viability counter screen (AID 1259242); also: nearly all actives have a fitted effect of over 45% in size
Method in brief: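 R1881 at 0.5 nM final stimulated MDA-kb2 cells during 16 hr compound treatment at 37C. Cytotoxicity read: CellTiter-Fluor fluorescence after 30 min.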

[3] = biological target: Androgen receptor (Homo sapiens) (UniProt P10275); experiment: qHTS assay to identify small molecule antagonists of the androgen receptor (AR) signaling pathway using the MDA cell line in the presence of 0.5 nM R1881 (AID 1259243); also: nearly all actives have a fitted effect of over 50% in size
Method in brief: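 We exposed MDA-kb2 cells to compounds under 0.5 nM R1881 stimulation for 16 hr at 37C and quantified MMTV-driven luciferase by luminescence.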

[4] = biological target: Estrogen receptor (Homo sapiens) (UniProt P03372); experiment: qHTS assay to identify small molecule antagonists of the estrogen receptor alpha (ER-alpha) signaling pathway using the BG1 cell line in the presence of 0.1 nM 17-beta-estradiol (AID 1259244); also: nearly all actives have a fitted effect of over 50% in size
Method in brief: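 VM7Luc4E2; 4xERE-luciferase; 0.1 nM E2 final; 22 h co-incubation, 37C; ONE-Glo luminescence after 30 min at room temperature.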

[5] = qHTS assay to identify small molecule HDAC inhibitors (AID 1259364);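 also: wild-type HCT-116 cells with endogenous class I/II HDAC activity; top concentration of the series differs between compounds; nearly all actives have a fitted effect of over 45% in size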
Method in brief: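 Relative class I and II HDAC activity is taken from the luminogenic signal in HCT-116 cells, with compound exposure 2 hr and reagent development 30 min at room temperature.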

[6] = qHTS assay to identify small molecule HDAC inhibitors - cell viability counter screen (AID 1259365); also: series mostly up to about 92 µM; nearly all actives have a fitted effect of over 50% in size
Method in brief: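 Viability readout: CellTiter-Glo luminescence. Wild-type HCT-116 cells, 2hr compound treatment following overnight attachment at 37 C.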

[7] = qHTS assay to identify small molecule agonists of the sonic hedgehog signaling (Shh) pathway - cell viability counter screen (AID 1259366); also: nearly all actives have a fitted effect of over 50% in size
Method in brief: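 Viability measured fluorometrically (CellTiter-Fluor, 1hr, 37C) in 3T3 Gli1-Luc reporter cells after 23hr compound exposure within a 24hr incubation at 37C/5% CO2.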

[8] = qHTS assay to identify small molecule antagonists of the sonic hedgehog signaling (Shh) pathway - cell viability counter screen (AID 1259367); also: nearly all actives have a fitted effect of over 55% in size
Method in brief: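 After a 4 hr settling period, 3T3 Gli1-Luc cells were treated with DMSO-dissolved chemicals and conditioned medium, kept 24 hr at 37C in 5% CO2, and assayed for viability by CellTiter-Fluor fluorescence following 1 hr reagent incubation.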

[9] = qHTS assay to identify small molecule agonists of the sonic hedgehog signaling (Shh) pathway (AID 1259368; calls by dose curve;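 also: NIH/3T3-derived 3T3Gli1-Luc cells carrying a stable Gli1-driven firefly luciferase reporter; series mostly up to about 92 µM; nearly all actives have a fitted effect of over 15% in size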)
Method in brief: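 Mouse fibroblast (NIH/3T3) reporter cells with stably integrated Gli1-Luc were treated 24 hr with compound; firefly luciferase luminescence served as the read-out.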

[10] = qHTS assay to identify small molecule antagonists of the sonic hedgehog signaling (Shh) pathway (AID 1259369; calls by dose curve; also: nearly all actives have a fitted effect of over 45% in size)
Method in brief: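 Conditioned medium drives Shh signalling in 3T3Gli1-Luc cells; compounds in DMSO co-applied, 24hr at 37 C, then luciferase luminescence.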

[11] = biological target: Estrogen receptor beta (Homo sapiens) (UniProt Q92731); experiment: qHTS assay to identify small molecule agonists of the estrogen receptor beta (ER-beta) signaling pathway (AID 1259377; active = well fitted activation curve with a large enough effect in the signal ratio in the repeat runs, not every such curve was filed as active; the % refers to the signal ratio)
Method in brief: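 A UAS-controlled beta-lactamase reporter in ER-beta-UAS-bla HEK293T cells reports receptor activation. Compounds act for 16 hr at 37C in 2% charcoal-stripped serum, and a FRET substrate is read by fluorescence after 2 hours.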

[12] = biological target: Estrogen receptor beta (Homo sapiens) (UniProt Q92731); experiment: qHTS assay to identify small molecule antagonists of the estrogen receptor beta (ER-beta) signaling pathway (AID 1259378; active = well fitted inhibition curve with a large enough effect in the signal ratio in the repeat runs, not every such curve was filed as active; the % refers to the signal ratio)
Method in brief: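 ER-beta-UAS-bla HEK293T (GripTite) cells in 2% charcoal-stripped FBS medium were preincubated 6 hr at 37C, dosed with compound, then stimulated with 1 nM E2 (final) for 16 hr; beta-lactamase reporter read by B/G FRET fluorescence after 2 hr substrate loading.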

[13] = qHTS assay to identify small molecule agonists of the androgen receptor (AR) signaling pathway in the presence of an antagonist - cell viability counter screen (AID 1259379);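 also: MDA-kb2 human breast cancer cells carrying an MMTV luciferase reporter; series mostly up to about 92 µM; nearly all actives have a fitted effect of over 25% in size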
Method in brief: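 A CellTiter-Fluor read-out measured viability of MDA-kb2 reporter cells (MMTV promoter with AR and GR response elements). Treatment: nilutamide 3.0uM final with compounds at 15 concentrations, 16 hr, 37C, 0% CO2.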

[14] = qHTS assay to identify small molecule agonists of the estrogen receptor beta (ER-beta) signaling pathway - cell viability counter screen (AID 1259380); also: nearly all actives have a fitted effect of over 30% in size
Method in brief: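 Cells used were ER-beta-UAS-bla HEK293T in medium with 2% charcoal-stripped FBS. They were treated for 16 hr at 37C. Viability came from CellTiter-Glo luminescence.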

[15] = biological target: Androgen receptor (Homo sapiens) (UniProt P10275); experiment: qHTS assay to identify small molecule agonists of the androgen receptor (AR) signaling pathway in the presence of an antagonist (AID 1259381; calls by dose curve; also: nearly all actives have a fitted effect of over 15% in size)
Method in brief: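 Using human MDA-kb2 cells with an MMTV promoter–luciferase construct (AR and GR response elements), agonist activity is scored under 3.0uM nilutamide (final) co-treatment; 16hr incubation, 37C, luminescence readout via ONE-Glo.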

[16] = qHTS assay to identify small molecule antagonists of the estrogen receptor beta (ER-beta) signaling pathway - cell viability counter screen (AID 1259382); also: series mostly up to about 92 µM; nearly all actives have a fitted effect of over 55% in size
Method in brief: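 Agonist-stimulated (1nM E2) ER-beta-UAS-bla HEK293T cells are incubated with library compounds for 16 hr at 37C. Cell viability is then assessed in the reporter-assay wells by adding CellTiter-Glo and reading luminescence after 30 min.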

[17] = biological target: Estrogen receptor (Homo sapiens) (UniProt P03372); experiment: qHTS assay to identify small molecule agonists of the estrogen receptor alpha (ER-alpha) signaling pathway in the presence of an antagonist (AID 1259383; calls by dose curve; also: top concentration of the series differs between compounds; nearly all actives have a fitted effect of over 15% in size)
Method in brief: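 Using VM7Luc4E2 cells seeded 24hr before treatment, antagonist ICI-182,780 (10.0nM final) was added, followed by compounds at 15 concentrations. Plates incubated 22hr; ONE-Glo luminescence quantified reporter activity.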

[18] = qHTS assay to identify small molecule agonists or antagonists of the thyroid stimulating hormone receptor (TSHR) signaling pathway - wild type cell line counter screen (AID 1259384; calls by dose curve)
Method in brief: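 Wild-type HEK293 cells were plated 18 h at 37 C/5% CO2, pin-dosed with compound plus Ro20-1724 medium, held 30 min at room temperature, then given cAMP-d2 and anti-cAMP-cryptate; fluorescence was read after 1 h. Fifteen concentrations, triplicate.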

[19] = biological target: Thyrotropin receptor (Homo sapiens) (UniProt P16473); experiment: qHTS assay to identify small molecule antagonists of the thyroid stimulating hormone receptor (TSHR) signaling pathway (AID 1259385; calls by dose curve; also: nearly all actives have a fitted effect of over 20% in size)
Method in brief: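 TSHR-HEK293 cells were plated and held 18 h at 37C/5% CO2, then given compound plus Ro20-1724 and stimulated with TSH at 1.5 ng/mL final. After 30 min at room temperature, cAMP was detected with cAMP-d2/anti-cAMP-cryptate (1 h) by fluorescence.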

[20] = qHTS assay to identify small molecule phospholipidosis (PLD) inducers (AID 1259344; active = well fitted curve in the direction sought with a large enough effect; an effect the other way counts as inactive or inconclusive)
Method in brief: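 HepG2 cells grown on collagen I take up LipidTOX Red while exposed to compound for 24 h; after fixation they are imaged at 20x and pit metrics are extracted.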

Measured: Potency

Androgen receptor (Homo sapiens), sequence (P10275 whole entry, looked up): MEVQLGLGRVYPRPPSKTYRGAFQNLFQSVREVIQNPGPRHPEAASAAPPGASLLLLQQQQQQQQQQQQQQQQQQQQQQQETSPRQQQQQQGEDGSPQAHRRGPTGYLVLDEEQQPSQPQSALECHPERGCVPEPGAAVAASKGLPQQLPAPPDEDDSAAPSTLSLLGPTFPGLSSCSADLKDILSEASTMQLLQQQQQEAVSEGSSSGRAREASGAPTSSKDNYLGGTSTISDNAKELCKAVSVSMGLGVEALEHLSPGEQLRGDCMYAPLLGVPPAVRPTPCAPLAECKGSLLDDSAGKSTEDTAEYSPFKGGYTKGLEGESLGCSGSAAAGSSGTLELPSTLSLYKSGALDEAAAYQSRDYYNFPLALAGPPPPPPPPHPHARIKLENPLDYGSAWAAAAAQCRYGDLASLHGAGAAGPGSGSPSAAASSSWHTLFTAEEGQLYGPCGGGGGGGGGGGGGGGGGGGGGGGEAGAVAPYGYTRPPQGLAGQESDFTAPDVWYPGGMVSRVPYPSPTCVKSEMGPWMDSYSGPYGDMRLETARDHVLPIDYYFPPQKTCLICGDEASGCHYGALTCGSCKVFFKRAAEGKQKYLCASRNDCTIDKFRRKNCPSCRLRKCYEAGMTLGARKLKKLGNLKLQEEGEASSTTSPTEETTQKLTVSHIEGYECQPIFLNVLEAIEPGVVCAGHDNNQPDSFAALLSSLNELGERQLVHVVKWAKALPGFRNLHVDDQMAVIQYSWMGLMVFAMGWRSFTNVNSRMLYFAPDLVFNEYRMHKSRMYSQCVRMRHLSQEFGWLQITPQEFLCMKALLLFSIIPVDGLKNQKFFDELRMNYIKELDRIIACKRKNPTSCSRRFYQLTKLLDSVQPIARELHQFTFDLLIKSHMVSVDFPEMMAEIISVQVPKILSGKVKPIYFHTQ
Estrogen receptor beta (Homo sapiens), sequence (Q92731 whole entry, looked up): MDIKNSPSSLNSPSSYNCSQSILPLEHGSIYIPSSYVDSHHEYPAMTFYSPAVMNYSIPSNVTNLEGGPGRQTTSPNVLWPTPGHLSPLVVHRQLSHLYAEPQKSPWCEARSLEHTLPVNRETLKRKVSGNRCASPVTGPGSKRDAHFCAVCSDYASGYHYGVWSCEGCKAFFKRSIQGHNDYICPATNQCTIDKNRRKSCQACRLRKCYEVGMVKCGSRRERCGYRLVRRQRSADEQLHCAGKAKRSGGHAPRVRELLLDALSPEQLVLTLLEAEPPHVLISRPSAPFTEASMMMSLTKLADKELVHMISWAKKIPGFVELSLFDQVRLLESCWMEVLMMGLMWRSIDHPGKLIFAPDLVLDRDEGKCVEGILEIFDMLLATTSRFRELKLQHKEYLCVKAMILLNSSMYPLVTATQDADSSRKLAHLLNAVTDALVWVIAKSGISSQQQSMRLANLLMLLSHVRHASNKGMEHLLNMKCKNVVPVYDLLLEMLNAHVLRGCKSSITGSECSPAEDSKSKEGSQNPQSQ
Thyrotropin receptor (Homo sapiens), sequence (P16473 whole entry, looked up): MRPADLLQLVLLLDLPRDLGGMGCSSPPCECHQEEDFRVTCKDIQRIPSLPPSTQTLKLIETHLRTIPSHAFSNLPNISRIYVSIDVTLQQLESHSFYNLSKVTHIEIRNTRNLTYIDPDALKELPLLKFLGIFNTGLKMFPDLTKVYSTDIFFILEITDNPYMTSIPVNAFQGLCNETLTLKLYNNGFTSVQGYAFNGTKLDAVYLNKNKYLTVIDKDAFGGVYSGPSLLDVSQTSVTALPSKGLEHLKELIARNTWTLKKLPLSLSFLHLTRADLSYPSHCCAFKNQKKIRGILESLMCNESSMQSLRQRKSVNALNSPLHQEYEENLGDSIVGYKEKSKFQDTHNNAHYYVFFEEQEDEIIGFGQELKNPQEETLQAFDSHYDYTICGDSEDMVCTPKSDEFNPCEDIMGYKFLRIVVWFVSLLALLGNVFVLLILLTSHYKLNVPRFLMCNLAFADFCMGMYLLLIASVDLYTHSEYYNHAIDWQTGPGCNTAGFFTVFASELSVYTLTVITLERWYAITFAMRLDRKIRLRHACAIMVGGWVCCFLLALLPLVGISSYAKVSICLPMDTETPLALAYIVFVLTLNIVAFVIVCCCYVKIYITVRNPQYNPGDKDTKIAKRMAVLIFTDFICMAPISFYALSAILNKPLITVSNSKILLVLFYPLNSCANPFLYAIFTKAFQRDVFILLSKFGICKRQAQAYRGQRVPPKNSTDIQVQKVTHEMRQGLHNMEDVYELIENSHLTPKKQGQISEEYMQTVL
Estrogen receptor (Homo sapiens), sequence (P03372 whole entry, looked up): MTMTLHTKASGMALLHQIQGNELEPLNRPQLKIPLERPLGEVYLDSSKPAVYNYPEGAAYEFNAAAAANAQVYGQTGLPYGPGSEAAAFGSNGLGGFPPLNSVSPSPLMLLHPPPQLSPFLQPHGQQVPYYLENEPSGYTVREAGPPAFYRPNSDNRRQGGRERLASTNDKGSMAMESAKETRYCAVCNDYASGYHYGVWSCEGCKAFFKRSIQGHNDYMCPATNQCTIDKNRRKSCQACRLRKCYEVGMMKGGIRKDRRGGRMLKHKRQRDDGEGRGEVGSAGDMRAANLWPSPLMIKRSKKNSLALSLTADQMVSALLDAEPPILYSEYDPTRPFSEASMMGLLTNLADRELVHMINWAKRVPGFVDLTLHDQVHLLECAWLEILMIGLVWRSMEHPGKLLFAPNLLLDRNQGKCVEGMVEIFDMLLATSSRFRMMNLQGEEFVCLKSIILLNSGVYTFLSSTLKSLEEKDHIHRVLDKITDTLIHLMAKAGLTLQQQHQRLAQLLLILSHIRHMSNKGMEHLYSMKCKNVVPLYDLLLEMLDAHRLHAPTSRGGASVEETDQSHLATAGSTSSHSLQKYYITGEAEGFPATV

COc1ncc(F)c2nc(S(=O)(=O)Nc3c(F)cccc3F)nn12
not listed: [20]
inactive: all other assays above

CCOP(=O)(OCC)OP(=O)(OCC)OCC
not listed: [4] | [11] | [17] | [20]
inactive: all other assays above

O=C(N[C@H]1CN2CCC1CC2)c1cc2ccoc2cn1
not listed: [14] | [18] | [20]
inactive: all other assays above

O=C(O)c1ccc2[nH]cc(CCCCN3CC=C(c4ccccc4)CC3)c2c1
not listed: [10] | [11] | [12]
inactive: all other assays above

CCC(=O)C(CCN(C)C)(c1ccccc1)c1ccccc1
not listed: [10] | [11] | [12] | [14] | [18] | [19] | [20]
inactive: all other assays above

Cc1ncsc1CCCl
not listed: [3] | [15]
inactive: all other assays above

CC(=O)Nc1cc([As](=O)(O)O)ccc1O
not listed: [3] | [15]
inactive: all other assays above

O=NN1CCCCC1
not listed: [4] | [8] | [17] | [20]
inactive: all other assays above

CCCCOC(=O)c1ccccc1C(=O)O
not listed: [4] | [8] | [14] | [17] | [20]
inactive: all other assays above

COC(=O)C1=CCCN(C)C1
not listed: [3] | [10] | [15]
inactive: all other assays above

CNNC
not listed: [3] | [11] | [15] | [18] | [19] | [20]
inactive: all other assays above

CCC(Cl)[N+](=O)[O-] (centres undefined)
not listed: [3] | [14] | [15] | [20]
inactive: all other assays above

CC(=O)[C@H]1CC[C@H]2[C@@H]3CC[C@H]4C[C@H](O)CC[C@]4(C)[C@H]3C(=O)C[C@]12C
not listed: [3] | [8] | [14] | [15] | [18] | [19]
inactive: all other assays above

ClC(Cl)(Cl)C(Cl)(Cl)Cl
not listed: [3] | [15] | [18] | [19] | [20]
inactive: all other assays above

Cc1ncc(CNC(=O)N(CCCl)N=O)c(N)n1
not listed: [3] | [8] | [11] | [12] | [15] | [18]
inactive: all other assays above

N#Cc1ccncc1
not listed: [3] | [15] | [18] | [19] | [20]
inactive: all other assays above
